This is an account of results in PubChem BioAssay (Tox21).

Molecules are shown by their SMILES. Unmarked numbers belong to inactive results. Records with an inconclusive call do not appear. Active and inactive are the calls of the source. Unless noted, calls come from the whole dose curve; as a rule, active = well fitted curve in the direction sought with a large enough effect in the repeat runs; inconclusive = weak or mixed curves; inactive = no such curve, though single readings can be large; an effect the other way counts as inactive or inconclusive.

Experiment [1] is described as follows: qHTS assay to identify small molecule agonists of the sonic hedgehog signaling (Shh) pathway (AID 1259368; calls by dose curve;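 note: NIH/3T3-derived 3T3Gli1-Luc cells carrying a stable Gli1-driven firefly luciferase reporter; series mostly up to about 92 µM; nearly all actives have a fitted effect of over 15% in size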). The gist of the method: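 NIH/3T3-derived 3T3Gli1-Luc cells with stably integrated Gli1-driven firefly luciferase, 2,000 cells/well, compounds added after 4 hr. Incubated 24 hr at 37C, 5% CO2; luminescence read after 30 min with luciferase reagent at room temperature.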

The nature of experiment [2]: qHTS assay to identify small molecule agonists of the androgen receptor (AR) signaling pathway in the presence of an antagonist - cell viability counter screen (AID 1259379).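 Note: MDA-kb2 human breast cancer cells carrying an MMTV luciferase reporter; series mostly up to about 92 µM; nearly all actives have a fitted effect of over 25% in size.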 The essentials:
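MDA-kb2 cells (MMTV-luciferase, AR/GR), 3,000/well, 5 h attachment, then 3.0 µM nilutamide (final) and compounds at 15 concentrations. Viability by CellTiter-Fluor fluorescence after 16 h at 37 °C, 0% CO2, in the reporter wells.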

Experiment [3] in a line: qHTS assay to identify small molecule agonists of the estrogen receptor beta (ER-beta) signaling pathway - cell viability counter screen (AID 1259380). Note: nearly all actives have a fitted effect of over 30% in size. Note: potency is the fitted concentration of half-maximal effect. The essentials:
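ER-beta-UAS-bla HEK293T cells in medium with 2% charcoal-stripped FBS, pre-incubated 6 hr, then treated 16 hr at 37C. Cytotoxicity read in the same wells by CellTiter-Glo luminescence after 30 min at room temperature.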
For orientation: In qHTS, concentration-response curves come from the screen itself.

The nature of experiment [4]: qHTS assay to identify small molecule antagonists of the estrogen receptor beta (ER-beta) signaling pathway - cell viability counter screen (AID 1259382).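 For activity change, negative = cytotoxicity: HEK293T cells carrying ER-beta-UAS-bla reporter stimulated with estradiol; series mostly up to about 92 µM.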 Note: nearly all actives have a fitted effect of over 55% in size. Note: potency is the fitted concentration of half-maximal effect. The essentials: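 ER-beta-UAS-bla HEK293T cells in 2% charcoal-stripped FBS medium, treated with compound plus 1 nM 17-beta-estradiol for 16 h at 37C. Viability read by CellTiter-Glo luminescence after 30 min at room temperature in the same wells.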

Experiment [5] in a line: qHTS assay to identify small molecule agonists or antagonists of the thyroid stimulating hormone receptor (TSHR) signaling pathway - wild type cell line counter screen (AID 1259384; calls by dose curve). The gist of the method: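 Counter screen in untransfected Hek293: compounds (15-point titration, triplicate) plus phosphodiesterase inhibitor Ro20-1724 added after 18 h plating; 30 min RT. Intracellular cAMP via competitive d2/cryptate immunoassay, 1 h incubation.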

Experiment [6] addresses Thyrotropin receptor (Homo sapiens) (UniProt P16473). Kind of experiment: qHTS assay to identify small molecule antagonists of the thyroid stimulating hormone receptor (TSHR) signaling pathway (AID 1259385; calls by dose curve; note: nearly all actives have a fitted effect of over 20% in size). The essentials: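 Antagonist mode: compound-treated TSHR-expressing HEK293 cells were stimulated with 1.5 ng/mL TSH (final) in presence of Ro20-1724 for 30 min at RT. HTRF cAMP detection after 1 h; each compound tested at 15 concentrations, triplicate.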

The nature of experiment [7]: qHTS assay to identify small molecule agonists of the estrogen receptor alpha (ER-alpha) signaling pathway in the presence of an antagonist - cell viability counter screen (AID 1259386).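 Note: series mostly up to about 92 µM; cells exposed to compounds for 22 h at 37 °C before the viability read; nearly all actives have a fitted effect of over 30% in size.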 The gist of the method:
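Cell viability in VM7Luc4E2 cells (endogenous full-length ER-alpha) measured by CellTiter-Fluor fluorescence in the same wells as the luciferase screen. Cells pre-cultured 5 days in charcoal-stripped serum, then treated 22 h with compounds at 15 concentrations plus 10.0nM ICI-182,780.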

Experiment [8] deals with Progesterone receptor (Homo sapiens) (UniProt P06401). Kind of experiment: qHTS assay to identify small molecule agonists of the progesterone receptor (PR) signaling pathway (AID 1346784; calls by dose curve; note: nearly all actives have a fitted effect of over 30% in size). The gist of the method:
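PR-UAS-bla HEK 293T cells carrying a UAS-driven beta-lactamase reporter were seeded in medium with 2% charcoal-stripped FBS, preincubated 6 hr at 37C, then exposed to compounds in DMSO for 16 hr; agonism was read by LiveBLAzer B/G FRET fluorescence.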

A short description of experiment [9]: qHTS assay to identify small molecule antagonists of the progesterone receptor (PR) signaling pathway - cell viability counter screen (AID 1346798). Note: series mostly up to about 92 µM; nearly all actives have a fitted effect of over 50% in size. The gist of the method:
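PR-UAS-bla HEK293T cells in medium with 2% charcoal-stripped FBS were treated with compounds plus R5020 for 16 hr at 37C. Cell viability was then read by CellTiter-Glo luminescence after 30 min at room temperature in the same wells.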

Experiment [10] in a line: qHTS assay to identify small molecule agonists of the progesterone receptor (PR) signaling pathway - cell viability counter screen (AID 1346799; calls by dose curve; note: nearly all actives have a fitted effect of over 45% in size). The gist of the method:
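PR-UAS-bla HEK293T cells, 3,000 per well in medium with 2% charcoal-stripped FBS, were preincubated 6 hr at 37C, then exposed to compounds for 16 hr; viability was read as CellTiter-Glo luminescence after 30 min at room temperature.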

The nature of experiment [11]: qHTS assay to identify small molecule antagonists of the TGF-beta/Smad signaling pathway - cell viability counter screen (AID 1346824). Note: nearly all actives have a fitted effect of over 50% in size. The essentials: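 Cytotoxicity counter-screen run in the same wells as the beta-lactamase Smad reporter read: CellTiter-Glo luminescence after 30 min at room temperature. HEK 293T SBE-bla cells had 5 hr compound exposure at 37 C with TGF-beta1 (0.25 ng/mL stock).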

Experiment [12] in a line: qHTS assay to identify small molecule agonists of the TGF-beta/Smad signaling pathway - cell viability counter screen (AID 1346829). Note: top concentration of the series differs between compounds; nearly all actives have a fitted effect of over 45% in size. The essentials: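 CellTiter-Glo luminescence readout; SBE-bla HEK 293T cells, overnight plating, compound 5 hr at 37 C/5% CO2, then bla substrate 2 hr RT, then CellTiter-Glo 30 min RT.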
Experiment [13] can be described thus: qHTS assay to identify small molecule agonists of the TGF-beta/Smad signaling pathway (AID 1346859; active = well fitted activation curve with a large enough effect in the signal ratio in the repeat runs, not every such curve was filed as active; the % refers to the signal ratio; note: series mostly up to about 77 µM). The gist of the method:
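HEK 293T cells stably carrying a beta-lactamase reporter driven by the Smad binding element were seeded overnight, exposed to DMSO-dissolved compounds for 5 hr at 37 C, 5% CO2, then loaded with FRET substrate for 2 hr at room temperature.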

For experiment [14], the target named is Thyrotropin-releasing hormone receptor (Homo sapiens) (UniProt P34981). Kind of experiment: qHTS assay to identify small molecule antagonists of the thyrotropin-releasing hormone receptor (TRHR) signaling pathway (AID 1346877; active = well fitted inhibition curve with a large enough effect in the repeat runs, not every such curve was filed as active; note: series mostly up to about 51 µM). The gist of the method: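 TRHR-expressing HEK293 cells loaded with calcium dye for 2 h at 37 C; compounds pre-incubated 5 min at room temperature before TRH challenge at 1 nM final. Intracellular calcium fluorescence read kinetically for 3 min; 15 concentrations in triplicate.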

In experiment [15] the target is Estrogen receptor (Homo sapiens) (UniProt P03372). Kind of experiment: qHTS assay to identify small molecule agonists of the estrogen receptor alpha (ER-alpha) signaling pathway in the presence of an antagonist (AID 1259383; calls by dose curve; note: top concentration of the series differs between compounds; nearly all actives have a fitted effect of over 15% in size). The essentials: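 VM7Luc4E2 cells express endogenous full-length ER-alpha with an ERE-luciferase reporter and were hormone-deprived for 5 days. Compounds at 15 concentrations were added with 10.0nM ICI-182,780 for 22hr at 37C. Luminescence was read with ONE-Glo.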

Experiment [16] addresses Progesterone receptor (Homo sapiens) (UniProt P06401). Description: qHTS assay to identify small molecule antagonists of the progesterone receptor (PR) signaling pathway (AID 1346795; active = well fitted inhibition curve with a large enough effect in the signal ratio in the repeat runs, not every such curve was filed as active; the % refers to the signal ratio; note: potency is the fitted concentration of half-maximal effect). The essentials: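 PR-UAS-bla HEK293T cells carrying a UAS-driven beta-lactamase reporter were plated in medium with 2% charcoal-stripped FBS and rested 6 hr at 37C. Compounds were added with 1 nM R5020 (final) for 16 hr, then FRET substrate loaded 2 hr at room temperature.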

The target in experiment [17] is Androgen receptor (Homo sapiens) (UniProt P10275). Description: qHTS assay to identify small molecule agonists of the androgen receptor (AR) signaling pathway in the presence of an antagonist (AID 1259381; calls by dose curve; note: nearly all actives have a fitted effect of over 15% in size). The essentials:
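MDA-kb2 cells carrying MMTV-luciferase (AR/GR responsive), 3,000 cells/well, co-treated with 3.0 uM nilutamide final. Compounds at 15 concentrations, 16 hr at 37C without CO2. Luciferase luminescence read after 30 min with ONE-Glo.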
% is set by controls: 0 for no effect and ±100 for the full control effect.

Chain of Progesterone receptor (Homo sapiens) (P06401 whole entry, looked up): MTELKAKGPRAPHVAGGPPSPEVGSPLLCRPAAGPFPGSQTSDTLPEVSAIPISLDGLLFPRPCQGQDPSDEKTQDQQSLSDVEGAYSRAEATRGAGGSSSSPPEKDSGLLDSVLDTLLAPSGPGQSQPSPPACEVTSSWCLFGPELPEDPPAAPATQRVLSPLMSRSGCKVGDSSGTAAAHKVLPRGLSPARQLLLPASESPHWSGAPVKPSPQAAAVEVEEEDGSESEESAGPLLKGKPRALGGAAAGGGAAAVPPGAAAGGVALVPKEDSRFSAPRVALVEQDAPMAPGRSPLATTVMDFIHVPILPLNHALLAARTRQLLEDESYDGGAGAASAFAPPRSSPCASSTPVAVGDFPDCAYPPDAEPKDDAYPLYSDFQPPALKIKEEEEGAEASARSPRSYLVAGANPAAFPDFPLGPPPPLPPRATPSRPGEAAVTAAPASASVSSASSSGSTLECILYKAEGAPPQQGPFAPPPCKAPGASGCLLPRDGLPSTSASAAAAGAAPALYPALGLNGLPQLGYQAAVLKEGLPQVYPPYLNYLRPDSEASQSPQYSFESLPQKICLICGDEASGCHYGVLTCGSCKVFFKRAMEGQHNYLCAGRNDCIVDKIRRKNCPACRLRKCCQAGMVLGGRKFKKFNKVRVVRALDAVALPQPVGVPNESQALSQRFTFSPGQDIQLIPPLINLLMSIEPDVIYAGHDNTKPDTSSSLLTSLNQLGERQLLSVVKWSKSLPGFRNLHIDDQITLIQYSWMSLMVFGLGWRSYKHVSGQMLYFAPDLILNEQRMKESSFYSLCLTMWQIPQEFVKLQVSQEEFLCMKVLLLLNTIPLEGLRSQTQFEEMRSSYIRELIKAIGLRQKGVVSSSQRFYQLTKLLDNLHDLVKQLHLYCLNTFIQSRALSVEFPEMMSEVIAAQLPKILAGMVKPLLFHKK
Chain of Thyrotropin receptor (Homo sapiens) (P16473 whole entry, looked up): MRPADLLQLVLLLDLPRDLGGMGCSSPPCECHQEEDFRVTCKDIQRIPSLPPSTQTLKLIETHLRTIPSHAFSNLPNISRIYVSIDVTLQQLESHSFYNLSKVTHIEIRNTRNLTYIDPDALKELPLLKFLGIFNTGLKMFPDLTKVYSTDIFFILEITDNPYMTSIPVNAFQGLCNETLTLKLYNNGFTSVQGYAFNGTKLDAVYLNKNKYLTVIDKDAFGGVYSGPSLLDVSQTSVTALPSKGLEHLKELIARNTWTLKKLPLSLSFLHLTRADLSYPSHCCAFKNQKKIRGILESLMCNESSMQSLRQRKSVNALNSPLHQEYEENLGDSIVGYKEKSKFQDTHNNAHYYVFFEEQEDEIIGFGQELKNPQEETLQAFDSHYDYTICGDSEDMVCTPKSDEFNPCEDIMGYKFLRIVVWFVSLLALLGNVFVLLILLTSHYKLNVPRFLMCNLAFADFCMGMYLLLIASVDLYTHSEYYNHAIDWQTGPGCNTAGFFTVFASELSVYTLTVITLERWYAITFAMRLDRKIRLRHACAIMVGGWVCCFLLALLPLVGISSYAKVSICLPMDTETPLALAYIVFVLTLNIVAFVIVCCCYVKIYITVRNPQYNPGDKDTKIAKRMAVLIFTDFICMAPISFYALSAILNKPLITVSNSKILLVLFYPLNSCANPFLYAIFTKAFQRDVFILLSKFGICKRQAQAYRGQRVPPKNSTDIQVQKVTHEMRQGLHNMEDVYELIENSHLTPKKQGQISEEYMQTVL
Chain of Thyrotropin-releasing hormone receptor (Homo sapiens) (P34981 whole entry, looked up): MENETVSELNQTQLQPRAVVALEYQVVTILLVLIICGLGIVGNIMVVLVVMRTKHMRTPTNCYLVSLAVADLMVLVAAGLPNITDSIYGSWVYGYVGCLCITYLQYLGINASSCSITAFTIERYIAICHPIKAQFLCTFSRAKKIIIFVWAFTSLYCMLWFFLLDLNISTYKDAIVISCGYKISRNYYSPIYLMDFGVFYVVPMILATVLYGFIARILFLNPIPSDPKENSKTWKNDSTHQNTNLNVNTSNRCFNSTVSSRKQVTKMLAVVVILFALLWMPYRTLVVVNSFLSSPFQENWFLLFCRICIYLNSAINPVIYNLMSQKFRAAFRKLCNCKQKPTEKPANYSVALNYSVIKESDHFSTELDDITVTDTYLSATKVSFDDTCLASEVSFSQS
Chain of Estrogen receptor (Homo sapiens) (P03372 whole entry, looked up): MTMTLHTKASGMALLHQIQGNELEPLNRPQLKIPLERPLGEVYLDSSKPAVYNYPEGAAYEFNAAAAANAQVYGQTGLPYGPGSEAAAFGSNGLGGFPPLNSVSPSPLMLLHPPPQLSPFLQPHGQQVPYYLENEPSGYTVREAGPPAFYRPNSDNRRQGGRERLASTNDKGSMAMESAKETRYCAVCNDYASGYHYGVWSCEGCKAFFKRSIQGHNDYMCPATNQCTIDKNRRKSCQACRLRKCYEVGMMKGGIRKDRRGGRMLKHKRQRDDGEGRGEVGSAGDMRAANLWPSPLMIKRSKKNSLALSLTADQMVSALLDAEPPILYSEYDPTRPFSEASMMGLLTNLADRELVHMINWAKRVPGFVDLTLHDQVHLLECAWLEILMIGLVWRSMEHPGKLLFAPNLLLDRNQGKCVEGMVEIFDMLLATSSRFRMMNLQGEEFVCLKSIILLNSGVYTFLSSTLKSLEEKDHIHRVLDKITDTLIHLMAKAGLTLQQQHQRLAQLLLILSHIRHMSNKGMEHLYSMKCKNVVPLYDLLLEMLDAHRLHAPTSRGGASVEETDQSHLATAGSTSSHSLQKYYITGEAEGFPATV
Chain of Androgen receptor (Homo sapiens) (P10275 whole entry, looked up): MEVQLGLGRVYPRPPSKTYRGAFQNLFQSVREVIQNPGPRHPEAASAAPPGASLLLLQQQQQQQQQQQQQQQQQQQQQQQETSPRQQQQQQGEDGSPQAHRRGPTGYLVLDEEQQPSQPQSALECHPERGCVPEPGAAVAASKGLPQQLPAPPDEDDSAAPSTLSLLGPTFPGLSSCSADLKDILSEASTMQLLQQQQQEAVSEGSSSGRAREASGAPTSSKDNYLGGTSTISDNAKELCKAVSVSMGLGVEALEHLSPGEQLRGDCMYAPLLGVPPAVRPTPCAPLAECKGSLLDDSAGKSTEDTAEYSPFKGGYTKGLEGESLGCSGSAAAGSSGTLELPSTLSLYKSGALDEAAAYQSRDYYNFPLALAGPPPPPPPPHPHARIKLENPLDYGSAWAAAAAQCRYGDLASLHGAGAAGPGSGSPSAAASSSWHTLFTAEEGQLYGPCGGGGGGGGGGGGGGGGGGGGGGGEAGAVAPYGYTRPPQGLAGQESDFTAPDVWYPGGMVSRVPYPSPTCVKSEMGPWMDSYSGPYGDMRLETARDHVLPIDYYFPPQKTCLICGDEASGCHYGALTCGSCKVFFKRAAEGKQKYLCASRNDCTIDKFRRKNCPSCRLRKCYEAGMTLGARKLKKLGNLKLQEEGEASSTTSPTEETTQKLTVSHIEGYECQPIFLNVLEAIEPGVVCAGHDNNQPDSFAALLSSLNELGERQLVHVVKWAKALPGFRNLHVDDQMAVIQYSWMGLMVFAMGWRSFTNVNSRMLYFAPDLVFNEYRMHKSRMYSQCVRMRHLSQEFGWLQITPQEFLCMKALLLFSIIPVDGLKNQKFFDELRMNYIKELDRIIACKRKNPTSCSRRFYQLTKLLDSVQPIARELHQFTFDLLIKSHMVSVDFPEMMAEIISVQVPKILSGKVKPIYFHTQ

Take `NC(=O)Nc1ccc(Cl)c(Cl)c1`: the Potency entry in experiment [1], in experiment [2], in experiment [3], in [4], in experiment [6] and in experiment [7] was “inactive” each time. Moreover, the Potency result in [8], in experiment [9] and in [10] was “inactive” throughout. In addition, the outcome in experiment [5], in experiment [11], in [12], in [13] and in experiment [14] was inactive.

For the compound `COCCOC(=O)C1=C(C)NC(C)=C(C(=O)OC/C=C/c2ccccc2)C1c1cccc([N+](=O)[O-])c1` (stereo not given), the Potency result in [1], in [2], in experiment [3], in experiment [4], in experiment [15] and in [6] was “inactive” in each case. Moreover, the Potency result in [7] and in [8] was “inactive” throughout. Moreover, the call in experiment [5], in [11], in [12], in experiment [13] and in [14] was inactive. The Potency in experiment [16] is 4.22 µM (active).

For the compound `CCCCCCCCCCCCCCCCBr`, in [1], the activity change was -0.182% [at 18.9 µM, active compounds read high]. Moreover, the activity change, negative = cytotoxicity in experiment [2] was 1.54% [at 19 µM]; in [3], 2.84% [at 19 µM]; in experiment [4], -0.0957% [at 19 µM]; in experiment [7] it was 0.981% [at 19 µM]; in experiment [9], 0.653% [at 18.9 µM]; in experiment [10], 9.85% [at 19 µM]. The activity change, negative = cytotoxicity in experiment [12] was -1.12% [at 15.8 µM]. Moreover, the activation in [15] is -0.645% [at 19 µM]; in experiment [8], 1.24% [at 19 µM]; in [13], -2.16% [at 15.8 µM]. Further, the cAMP activity change in [5] was -0.461% [at 18.9 µM]. The activity change, negative = inhibition in experiment [6] was -0.923% [at 19 µM]; in experiment [16] it was -0.513% [at 18.9 µM]. The viability change, negative = cytotoxic in [11] is -3.09% [at 15.8 µM].

Regarding `CC(C)(C)C(=O)O`, the Potency entry in [1], in experiment [2], in experiment [3], in [4], in experiment [6] and in [7] was “inactive” throughout. Besides, the Potency result in experiment [8], in experiment [16] and in [10] was “inactive” throughout. Besides, the call in experiment [5], in [11], in experiment [12], in experiment [13] and in [14] was inactive.

Take `O=C(OCCOCCO)c1ccccc1Nc1cccc(C(F)(F)F)c1`: the Potency result in [1], in [2], in [3], in experiment [4], in experiment [15] and in experiment [6] was “inactive” in each case. The Potency entry in experiment [7] and in experiment [8] was “inactive” in each case. Further, the result in [5], in [11], in [12], in experiment [13] and in [14] was inactive. Moreover, the Potency in experiment [16] is 18.8 µM (active).

Turning to `COc1ccc(C(=O)c2cccc(O)c2)c(OC)c1`, the Potency result in experiment [1], in experiment [2], in [17], in experiment [4], in experiment [7] and in experiment [8] was “inactive” in each case. Also, the compound was called inactive in [11], in experiment [12], in experiment [13] and in experiment [14].

In the case of `O=C(CCCCCCC(=O)Nc1ccccc1)NO`, the Potency result in [1], in experiment [2], in [15], in [6], in experiment [7] and in experiment [8] was “inactive” each time. For the same compound, the Potency entry in experiment [9] and in [10] was “inactive” throughout. In addition, the Potency in experiment [3] was 2.66 µM (active); in experiment [4], 1.19 µM (active). For the same compound, the result in experiment [5], in experiment [11], in experiment [12], in experiment [13] and in [14] was inactive.

On to `COC(=O)CC(=O)C(C)(C)C`, for which the Potency result in experiment [1], in [2], in experiment [15], in experiment [6], in experiment [7] and in experiment [8] was “inactive” in each case. The call in [5], in [11], in experiment [12] and in experiment [13] was inactive.

On to `CC1=CC(=O)CC(C)(C)C1(O)/C=C/C(C)=C\C(=O)O` (stereo not given), for which the Potency result in experiment [1], in experiment [2], in experiment [3], in experiment [4], in [6] and in [7] was “inactive” throughout. Besides, the Potency entry in experiment [8], in experiment [9] and in experiment [10] was “inactive” throughout. In addition, the compound was called inactive in [5], in experiment [11], in experiment [12], in experiment [13] and in [14].
